Shown are actives, neighbours in structure and some others; about 3.5% of the full set was active somewhere.
GPR151 activ: human GPR151 activation; Q8TDV0; PathHunter beta-arrestin GPR151 cells, luminescence; activation, % at 11.2 µM; 1% of 650,000 active; AID 1508602; in the data active = activation above about 4.9%;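 also: 0% = median of compound wells and 100% = cells with positive control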
FBW7 act: human FBW7 E3 ligase activation, primary screen; Q969H0; AlphaScreen FBW7–phospho-cyclin E peptide binding, activator screen; normalized activity (activation), % at 26.1 µM; 0.13% of 650,000 active; in the data active = normalized activity above about 1.9%;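 also: purified mutant Fbw7 with reduced substrate affinity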
Target sequence (Q969H0 whole entry, looked up): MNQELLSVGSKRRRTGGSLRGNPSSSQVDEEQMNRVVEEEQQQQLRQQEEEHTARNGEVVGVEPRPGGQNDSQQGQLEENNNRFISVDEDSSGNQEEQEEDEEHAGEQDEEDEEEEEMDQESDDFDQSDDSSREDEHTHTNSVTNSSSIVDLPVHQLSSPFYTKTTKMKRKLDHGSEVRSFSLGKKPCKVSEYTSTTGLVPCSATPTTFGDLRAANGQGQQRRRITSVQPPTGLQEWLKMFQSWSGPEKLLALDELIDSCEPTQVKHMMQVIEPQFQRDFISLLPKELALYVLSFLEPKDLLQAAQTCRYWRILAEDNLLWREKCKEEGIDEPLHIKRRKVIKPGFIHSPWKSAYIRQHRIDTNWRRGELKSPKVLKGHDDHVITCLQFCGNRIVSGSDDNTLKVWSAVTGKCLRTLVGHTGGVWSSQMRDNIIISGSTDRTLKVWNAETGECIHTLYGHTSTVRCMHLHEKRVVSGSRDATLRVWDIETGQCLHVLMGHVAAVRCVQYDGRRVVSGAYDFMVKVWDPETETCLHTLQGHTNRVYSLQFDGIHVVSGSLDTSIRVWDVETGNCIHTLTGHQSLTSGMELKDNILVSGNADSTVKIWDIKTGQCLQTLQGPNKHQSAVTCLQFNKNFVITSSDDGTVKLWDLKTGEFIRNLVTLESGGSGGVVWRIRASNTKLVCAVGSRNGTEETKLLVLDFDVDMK
TEAD-YAP inh: TEAD-YAP interaction inhibition; HEK-TIYL cells, TEAD-Gal4/YAP UAS-luciferase luminescence; inhibition, % at 9.12 µM; 1.4% of 640,000 active; AID 1259422; in the data active = inhibition above about 32%;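 also: 0% = median of test compound wells and 100% = reference inhibitor wells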
MITF inh: human MITF inhibition, primary screen | O75030 | AID 1259374 | 0.91% of 650,000 active | AlphaScreen MITF homodimerization, bead proximity signal | inhibition, % at 2.6 µM; in the data active = inhibition above about 50%;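 also: 0% = vehicle wells with protein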
MITF inh conf: confirmation of human MITF inhibitors; shares compounds with MITF inh; inhibition, % at 2.6 µM; AlphaScreen MITF homodimerization, biotin/His-MITF beads; AID 1259372; 16% of 4,700 active;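 active = inhibition above a cutoff derived from the DMSO control wells, cut at about 28% in these data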;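 also: 0% = MITF dimer wells with DMSO only; inhibitors lower the bead chemiluminescence by keeping MITF from dimerizing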
AS interf ctr: optically interferes with AlphaScreen signal; shares compounds with MITF inh; LysRS AlphaScreen counterscreen, signal interference, triplicate; inhibition, % at 2.6 µM; 7.6% of 4,700 active; AID 1259376;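 active = inhibition above a cutoff derived from the DMSO control wells, cut at about 30% in these data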
GPR151 confirm: confirmation of human GPR151 activators | shares compounds with GPR151 activ | GPR151 PathHunter beta-arrestin cells, luminescence, 90 min; % of EA-reagent control over plate median | activation, % at 11.2 µM | 6,700 tested, under 10 active | AID 1508609;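 active = mean percent activation across replicates above the confirmation screen cutoff of 4.91%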
GPR119 counter: GPR119 activation, counter-screen for GPR151 activators; shares compounds with GPR151 activ; GPR119 PathHunter beta-arrestin cells, luminescence, 90 min; 0 = compound-well median, 100 = enzyme-acceptor control; activation, % at 11.2 µM; 0.3% of 6,700 active; AID 1508611;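 active = mean percent activation in the counterscreen above 29.09%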;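 also: counterscreen on off-target GPR119 to flag nonselective hits from the GPR151 activator screen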
The depositor's hits bear a star; · = not tested or not shown; ! = a repeat was not active.

SMILES	GPR151 activ	FBW7 act	TEAD-YAP inh	MITF inh	GPR151 confirm	GPR119 counter	others
COc1cc(N2CCOCC2)ccc1C=C1C(=O)NC(=O)NC1=O	8.0*	-0.7	4.2	4.6	0.0	-3.6
CC(C(=O)N1CCC2(CC1)OCCO2)C1Sc2ccccc2NC1=O (stereo not given)	9.2*	0.0	-5.7	-8.0	0.5	-7.7
O=[N+]([O-])c1ccc(N2CCN(Cc3c(F)cccc3F)CC2)cc1	0.6	-0.2	-6.3	62.7*	·	·	MITF inh conf=1.3;AS interf ctr=-1.9
CC1(C)C(c2ccccc2)=[N+]([O-])C(c2cccnc2)N1O (stereo not given)	6.2*	0.6	5.8	0.4	-0.4	-6.9
C[C@]12CCC(=O)C=C1CC[C@@H]1[C@@H]2CC[C@]2(C)C(=O)CC[C@@H]12	-0.9	0.7	-5.7	2.5	·	·
CCOC(=O)C1=C(CC)OC(N)=C(C#N)C12C(=O)Nc1ccccc12 (stereo not given)	-0.4	0.1	8.0	13.6	·	·
Cc1ccccc1CN1CCN(c2ccc(Cl)cc2)CC1	-0.2	-0.1	-2.0	-4.7	·	·
CC(=O)Oc1cccc(/C=C/c2nc3ccccc3c(=O)n2-c2ccccc2Br)c1	-1.3	-0.1	10.9	-14.8	·	·
C[C@@H]1O[C@H](C[N+](C)(C)C)C[C@H]1O	5.9*!	-0.1	4.7	-0.6	0.4	6.3
O=C1CCO1	0.4	0.0	10.3	-0.9	·	·
C=CCN(CC#CCOc1ccccc1OC)CC=C	10.6*	0.1	-11.3	60.4*	0.0	-3.8	MITF inh conf=7.1;AS interf ctr=12.3
Clc1ccc(CN2CCNCC2)cc1	0.0	0.1	-10.9	14.9	·	·
COc1cc([C@@H]2c3cc4c(cc3[C@@H](O)[C@H]3COC(=O)[C@H]23)OCO4)cc(OC)c1O	3.5	0.6	-9.1	10.7	·	·
O=C(CN1CCOCC1)c1cccc2ccccc12	-1.9	0.2	-4.7	56.4*	·	·	MITF inh conf=12.9;AS interf ctr=19.0
Cc1ccccc1CN1CCN(Cc2ccccc2Cl)CC1	0.4	0.1	11.9	11.3	·	·
CN1CCC2(C1)Oc1ccccc1O2	-0.5	0.0	0.6	55.1*	·	·	MITF inh conf=18.5;AS interf ctr=15.5
CC(C)C(=O)Nc1ccc(S(=O)(=O)N2CC3CC(C2)c2cccc(=O)n2C3)cc1 (stereo not given)	13.1*	0.0	2.5	8.4	-0.2	9.3
Cc1ccc2c(c1)CNc1ccccc1O2	5.2*	0.1	-5.0	5.8	0.0	-8.6
Cc1occc1C(=O)NN1Cc2ccccc2C1=N	1.8	-0.1	-8.6	8.4	·	·
CCn1c(O)c(C=NCCc2c[nH]c3ccccc23)c(=O)[nH]c1=O	5.4*	-0.1	4.0	3.8	0.4	-4.8
CN1CCN(Cc2ccc([N+](=O)[O-])o2)CC1	-0.5	-0.2	-2.5	47.7	·	·
Clc1ccc(CN2CCN(Cc3cccc(Cl)c3)CC2)cc1	-0.1	-0.2	-2.1	71.1*	·	·	MITF inh conf=17.0;AS interf ctr=16.9
CCCCCCCCCCCCCCCC[n+]1ccccc1	5.0*	0.3	60.0*	-6.8	1.5	13.0
Cc1ccc(N2CCN(c3cc(-c4ccccc4)c(C#N)c4nc5ccccc5n34)CC2)cc1	0.4	-0.1	-0.9	4.2	·	·
COc1ccc2[nH]c3c(c2c1)CCN=C3C	5.6*	-0.3	·	-8.2	-0.2	6.1
SMILES	GPR151 activ	FBW7 act	TEAD-YAP inh	MITF inh	GPR151 confirm	GPR119 counter	others
CN1C2CCC1CC(OC(=O)CNCc1cccs1)C2 (stereo not given)	7.3*	0.0	-0.3	51.5*	0.5	4.9	MITF inh conf=7.1;AS interf ctr=13.6
COc1cccc(CCNCc2cc(OC)c(OC)cc2[N+](=O)[O-])c1	8.4*	0.0	5.6	25.4	-0.3	-5.9
COc1cccc(CN2CCN(C)CC2)c1OC	2.5	0.3	3.7	11.8	·	·
CCN1CCN(Cc2cc(Br)cc(OC)c2O)CC1	6.6*	0.1	-1.6	30.9	0.1	-0.9
C[C@H]1CC[C@@H]2[C@@H](C)[C@H]3[C@H](CC4[C@@H]5CC=C6CC(O[C@@H]7O[C@H](CO)C(O[C@@H]8O[C@@H](C)[C@H](O)[C@@H](O)[C@H]8O)[C@H](O)[C@H]7O[C@@H]7O[C@@H](C)[C@H](O)[C@@H](O)[C@H]7O)CC[C@]6(C)[C@H]5CC[C@@]43C)N2C1 (stereo not given in full)	7.2*	0.0	-11.9	11.0	2.8	17.7
COc1cccc(CN2CCN(c3ccc(F)cc3)CC2)c1	0.3	0.0	8.1	43.5	·	·
COc1ccc(Cn2nnnc2CN2CCC(n3nnc4cc(F)ccc43)CC2)cc1	2.5	0.1	-4.6	-4.1	·	·
COc1cccc(CN2CCN(C(C)C)CC2)c1	0.9	-0.1	4.2	46.2	·	·
CC(=O)c1ccc(OCC(=O)N2CCCC(N(C)CCc3ccccc3)C2)cc1 (stereo not given)	5.0*	0.1	-2.0	18.7	1.2	5.1
O=C(C1CN(CCc2c[nH]c3ccccc23)CCN1)N1CCOCC1 (stereo not given)	5.1*	-0.1	-2.5	7.3	-0.8	-14.6
COc1ccc(CCNCc2cccnc2)cc1OC	-0.9	0.0	-4.5	69.8*	·	·	MITF inh conf=-12.8;AS interf ctr=2.7
CCOc1cccc(CNC2CN3CCC2CC3)c1 (stereo not given)	6.9*	0.0	3.8	-5.8	0.5	4.6
CCC(C)N1CCN(Cc2ccccc2[N+](=O)[O-])CC1 (stereo not given)	1.0	-0.1	7.3	74.4*	·	·	MITF inh conf=13.5;AS interf ctr=-13.6
NC1=Nc2ccccc2Sc2ccccc21	5.3*	-0.1	-26.9	-0.8	-0.1	9.0
CCCCOC(=O)c1ccccc1C(=O)OCCCC	5.9*!	0.1	0.1	-15.4	1.4	2.3
C=C(C)[C@H]1CN[C@H](C(=O)O)[C@H]1CC(=O)O	7.6*!	0.3	-2.6	-3.3	-0.4	-0.9
Cc1cc(C(=O)Nc2ccc(C#N)c(Cl)c2)ccc1[N+](=O)[O-]	-0.4	0.1	-2.1	21.6	·	·
CN1CCN(C(=O)C(O)(c2ccccc2)c2ccccc2)CC1	10.9*	0.1	-5.2	-4.3	0.0	1.1
O=C1CC(=O)N(c2ccc(Br)cc2)C(=O)N1	-1.4	-0.1	-4.5	-0.5	·	·
CC12C=CC(=O)C=C1CCC1C2CCC2(C)C(=O)CCC12 (stereo not given)	5.1*	-0.2	-16.2	6.7	-0.3	-5.5
COc1ccc(CCNCc2ccc(OC)cc2)cc1	-0.6	0.1	8.1	21.1	·	·
CCOc1ccc(C=C2C(=O)NC(=S)NC2=O)cc1OCC	-1.0	0.0	4.4	5.3	·	·
O=c1c2ccccc2nc(/C=C\c2ccc(F)cc2)n1-c1ccccc1Cl	0.7	0.1	-4.7	-7.3	·	·
C[C@H]1OC[C@@H](C[N+](C)(C)C)O1	-0.7	-0.1	1.8	2.7	·	·
O=c1c2ccccc2nc(/C=C/c2ccco2)n1-c1ccc(O)cc1	5.1*	-0.2	10.6	13.4	2.5	9.7

Compound activity: PubChem BioAssay, The Scripps Research Institute Molecular Screening Center
